Data published in PubChem BioAssay (NCI).
The panel holds about 83,000 compounds, 20% with a hit somewhere; the sample as a whole holds those more often.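 Negative percent growth values reflect cell death: -40 means 40% of the cells present at the start died, and -100 means all died.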 The source made the active and inactive calls. The calls were made as follows: active = growth percent below 10; inactive = the rest.

tested on: NCI-H23 lung; experiment: NCI-60 one-dose screen, 48 h (100 = growth as untreated, 0 = no growth, -100 = all killed); conditions: 10 µM unless noted

Which growth does the source give for `COc1cc(C(=O)n2nc(N3CCN(C)CC3)c3cc(N)ccc32)cc(OC)c1OC` here?
Its growth is 38.3% (inactive).

For `O=C1N[C@@H]2NC(=[N+]3CCOCC3)N[C@@H]2N1`, which growth is on record?
Its growth is 103% (inactive).

How did the growth turn out when `N#Cc1c(N)nnn1Cc1cc(=O)oc2c1ccc1ccccc12` was run?
The growth was 93.2% (inactive).

Which growth does the source give for `COc1cc(OC)cc(C2=C3CC[C@@H]4[C@H](CC[C@]5(C)C(=O)CC[C@@H]45)C3=CC3C(O)c4cccnc4N4C(=O)COC234)c1` (stereo not given in full) here?
Its growth is 98.6% (inactive).

For `C=C(C)[C@@H]1CC[C@]2(C(=O)N3CCN(C)CC3)CC[C@]3(C)[C@H](CC[C@@H]4[C@@]5(C)CC(=C/c6ccncc6)/C(=N/O)C(C)(C)[C@@H]5CC[C@]43C)[C@@H]12`, which growth is on record?
The growth was 78.1% (inactive).

`CN1CCN(Cc2ccc3c(NNC(=O)c4ccccc4)nc4cc(F)ccc4n23)CC1` was tested. Which growth did it give?
The growth was 29.9% (inactive).

How did the growth turn out when `CCOC(=O)c1c2c(n3ccc(C)cc13)C(=O)c1ccccc1C2=O` was run?
Its growth is 85.5% (inactive).

`CCCC(=O)NC(c1ccc2c(c1)OCO2)c1ccc2cccnc2c1O` (stereo not given) was tested. Which growth did it give?
The growth was 24.1% (inactive).

How did the growth turn out when `Cc1nc2sc(C(=O)Nc3ccccc3)c(N)c2cc1C(=O)c1ccccc1` was run?
The growth was 64.4% (inactive).

With `COC(=O)c1ccc2c(c1)C(=O)c1c-2n(CCCN)c(=O)c2cc([N+](=O)[O-])ccc12` as the compound, how does the growth read?
Its growth is -53.8% (active).

`CO[C@]12C=C/C(=C(/C(=O)OCc3cccnc3)C(=O)CCCCCCCC[C@@]3(OC)C=C/C(=C(/C(=O)OCc4cccnc4)C(=O)CCCCCCCC1)O3)O2` was tested. Which growth did it give?
The growth was -53.1% (active).

For `Brc1c2c(c(Br)c3ccccc13)CCCC2`, which growth is on record?
Its growth is 97.7% (inactive).

How did the growth turn out when `Cc1cc2c([nH]1)CSc1cc(S(=O)(=O)c3ccccc3)c(=O)[nH]c1-2` was run?
The growth was 11.4% [100 µM] (inactive).

For `CC1=C(Nc2ccc(N3CCN(C)CC3)cc2)C(=O)c2cncnc2C1=O`, which growth is on record?
The growth was 72.6% (inactive).

With `CCCCCCC1(C)NCCO1` (stereo not given) as the compound, how does the growth read?
The growth was 99.1% (inactive).

Which growth does the source give for `C#CCOc1cccc(Nc2ncnc3ccc(NC(=O)CCl)cc23)c1` here?
Its growth is -66.8% (active).

How did the growth turn out when `COc1ccc(C(=O)C2C(c3ccc(OC)cc3)CN(C)C23C(=O)Nc2ccccc23)cc1` (stereo not given) was run?
The growth was 86.1% (inactive).

How did the growth turn out when `CCN(CC)CCNC(=O)c1cn2ncnc(Oc3ccc(NC(=O)Nc4ccc(Cl)c(C(F)(F)F)c4)c(F)c3)c2c1C` was run?
The growth was -37.4% (active).

Which growth does the source give for `CC(=O)OCc1nc(C#N)c(N(C)C)o1` here?
The growth was 102% (inactive).

Which growth does the source give for `CN[C@]12CC3(C=CC(=O)C=C3)O[C@@]1(Cc1ccc(OC)cc1)N(C)C(=O)N2` here?
The growth was 82.8% (inactive).

How did the growth turn out when `C=C(CNCCc1ccc(O)cc1)[C@@H]1CC[C@]2(CO)CC[C@]3(C)[C@H](CC[C@@H]4[C@@]5(C)CCC(NCCO)C(C)(C)[C@@H]5CC[C@]43C)[C@@H]12` (stereo not given in full) was run?
The growth was -33.5% (active).

Which growth does the source give for `O=C1/C(=C\c2cn(-c3ccccc3)nc2-c2ccc(-c3cccs3)cc2)CCc2ccccc21` here?
Its growth is 71.4% (inactive).

For `Cc1ccc(-c2nn(-c3ccccc3)cc2C=C2C(=O)ON=C2C(C)C)cc1`, which growth is on record?
Its growth is 89.2% (inactive).

Which growth does the source give for `CC/C(=C(/c1ccc(Cl)cc1)c1ccc(OCCN2CCCC2)cc1)c1ccc(OC)cc1` here?
Its growth is 52.9% (inactive).

With `Cc1c(-c2nc3ccc(F)cc3c(=O)[nH]2)c2ccccc2n1C` as the compound, how does the growth read?
The growth was 50.5% (inactive).

Which growth does the source give for `COC1=CC(c2ccc[nH]2)=N/C1=C\c1[nH]c(C)c(C(=O)OCc2ccccc2)c1C` here?
Its growth is -15.7% (active).

`COc1ccc(C/C(C)=C(/c2ccc(OCCN3CCCCC3)cc2)c2ccc(OC(=O)NCc3ccccc3)cc2)cc1` was tested. Which growth did it give?
The growth was -84.6% (active).

Which growth does the source give for `CC(C)N1CN2C(=S)NC3C2N(C1)C(=S)N3C` (stereo not given) here?
Its growth is 102% (inactive).

How did the growth turn out when `CCCCN[C@H]1CC[C@@]2(C)[C@@H](CC[C@@]3(C)[C@H]2[C@H](O)C[C@H]2/C(=C(\CCC=C(C)C)C(=O)OC)[C@@H](OC(C)=O)C[C@@]23C)[C@@H]1C` was run?
Its growth is 90.5% (inactive).

With `O=[N+]([O-])c1ccc(-c2nc(N3CCOCC3)c3c4c(sc3n2)CCCC4)cc1` as the compound, how does the growth read?
Its growth is 88.8% (inactive).

`COc1cc(N2C(=O)[C@H](O)C2c2ccc(SC)cc2)cc(OC)c1OC` (stereo not given in full) was tested. Which growth did it give?
The growth was 23% (inactive).

Which growth does the source give for `C#Cc1ccc(NC(=O)c2ccc(/C=C/C(=O)c3nccn3C)cc2)cc1` here?
The growth was -56% (active).

For `Cc1nnc(NC(=O)c2nc(S(=O)(=O)Cc3ccc(F)cc3)ncc2Cl)s1`, which growth is on record?
Its growth is 90.5% (inactive).

`Cc1ccccc1/C=C1\CN(C(=O)OC(C)(C)C)C/C(=C\c2ccccc2C)C1=O` was tested. Which growth did it give?
The growth was 8.22% (active).

With `C[C@]12C=CC(=O)C=C1CCC1C2[C@@H](O)C[C@@]2(C)C1CC[C@]2(O)C(=O)COC(=O)CCC(=O)O` (stereo not given in full) as the compound, how does the growth read?
Its growth is 106% (inactive).

With `O=C(Cn1c2c(c3ccccc31)CCCC2)Nc1ccc(-c2nc3ccccc3s2)cc1` as the compound, how does the growth read?
The growth was 94.5% (inactive).

With `Cc1cc(Cl)ccc1Nc1nc(C(F)(F)F)ccc1C(=O)N/N=C/c1ccc([N+](=O)[O-])cc1` as the compound, how does the growth read?
The growth was -1.74% (active).

With `O=C(Nn1c2c(sc1=NCc1ccccc1)C(=O)c1ccccc1C2=O)c1cc2ccc1CCc1ccc(cc1)CC2` as the compound, how does the growth read?
Its growth is 32% (inactive).

For `CC(C)c1ccc(COCc2cc(CN3CCCC3)c(O)c3ncccc23)cc1`, which growth is on record?
The growth was 8.78% (active).

For `Cn1cccc1C(=O)C1C(c2cccc([N+](=O)[O-])c2)C2C3CCCCC3CN2C12C(=O)Nc1ccc(Cl)cc12` (stereo not given), which growth is on record?
Its growth is 49.3% (inactive).
